From PubChem BioAssay (EPA / NIEHS)
Calls of active or inactive are those of the source. The calls were made as follows: active = hit-call score of the fitted dose curve at least 0.9, where 1 is the maximum; inactive = score below 0.9.

Read-out: Pselectin, SELP (gene 6403)
Assay: BSK_4H_Pselectin: BioMAP Diversity Plus: 4H Assay for Pselectin Biomarker Activity (AID 2283026)
Details: primary human endothelial cells (HUVEC); actives raise or lower the signal
In short: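 Endothelial primary cells (human umbilical vein) are dosed, incubated 24 h, and assayed for surface P-selectin by ELISA; responses in either direction are fitted relative to the DMSO negative control.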

| Compound | outcome | AC50 |
| --- | --- | --- |
| O=[N+]([O-])c1ccc(Nc2ccccc2)cc1 | inactive |  |
| Oc1cc(Cl)c(Cl)cc1Cl |  | 25.6 µM (active) |
| CCCCN(CCCC)C(=S)[S-].CCCCN(CCCC)C(=S)[S-].[Ni+2] | inactive |  |
| O=C(CCl)NCO | inactive |  |
| O=[N+]([O-])c1cccc2ccccc12 | inactive |  |
| OC(Cc1ccccc1Cl)(Cn1[nH]cnc1=S)C1(Cl)CC1 (stereo not given) |  | 20 µM (active) |
| Cc1ccc2nc3sc(=O)sc3nc2c1 |  | 3.77 µM (active) |
| Cc1cccc(OP(=O)(Oc2cccc(C)c2)Oc2cccc(C)c2)c1 | inactive |  |
| Cc1cc(Cl)ccc1OC(C)C(=O)O (stereo not given) | inactive |  |
| O=c1oc2ccccc2c(O)c1C(CC(O)c1ccc(-c2ccc(Br)cc2)cc1)c1ccccc1 (stereo not given) |  | 6.34 µM (active) |
| C#CCOC(=O)/C=C(C)/C=C/CC(C)CCCC(C)C (stereo not given) |  | 20 µM (active) |

Read-out: not listed separately
Assay: BSK_4H_SRB: Viability Assessment in the BioMAP Diversity Plus: 4H Assay (AID 2283027);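 also: cells exposed to compound for 24 h before staining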;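 as to AC50: curves fitted both ways versus DMSO so AC50 may be loss or gain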
Details: primary human endothelial cells (HUVEC)
In short: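 Cytotoxicity readout: sulforhodamine B (0.1%) staining of total protein after 10% TCA fixation, measured at 560 nm in human umbilical vein endothelium at 24 h. DMSO set the baseline; fitting was bidirectional.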

| Compound | outcome | AC50 |
| --- | --- | --- |
| OCCCCO | inactive |  |
| CCOP(=S)(OCC)SCS(=O)(=O)C(C)(C)C | inactive |  |
| OCCN(CCO)CCO | inactive |  |
| c1ccc2sc(SNC3CCCCC3)nc2c1 | inactive |  |
| O=C(N[C@H]1CN2CCC1CC2)c1ccc2c(c1)OCCO2 | inactive |  |
| COCC(=O)N(c1c(C)cccc1C)[C@H](C)C(=O)OC | inactive |  |
| Cc1cc(C)cc(C)c1 | inactive |  |
| CCOP(=O)(OCC)OC(=CCl)c1ccc(Cl)cc1Cl |  | 29.3 µM (active) |
| c1ccc(-c2cccc(-c3ccccc3)c2)cc1 |  | 20 µM (active) |
| Nc1ccc(N)cc1 | inactive |  |
| CN(C)C(=S)S | inactive |  |
| CCCCOC(=O)COC(=O)c1ccccc1C(=O)OCCCC | inactive |  |
| Cc1c([N+](=O)[O-])c(C)c([N+](=O)[O-])c(C(C)(C)C)c1[N+](=O)[O-] | inactive |  |
| CC(C)O.CC(C)O.OCCN(CCO)CCO.OCCN(CCO)CCO.[Ti] | inactive |  |
| N#Cc1cccnc1 | inactive |  |
| Cc1ccccc1OP(=O)(Oc1ccccc1C)Oc1ccccc1C |  | 15.2 µM (active) |
| CCCCCCCCCCCCc1cccc(S(=O)(=O)O)c1 | inactive |  |

| Compound | outcome | AC50 |
| --- | --- | --- |
| O=C(O)C1(c2ccc3c(c2)OC[C@H](Cc2ccc(-c4ccccc4)cc2)[C@H]3O)CCCC1 |  | 20 µM (active) |
| Cc1cc(Cl)ccc1N | inactive |  |
| CCOC(=O)CCN(SN(C)C(=O)Oc1cccc2c1OC(C)(C)C2)C(C)C | inactive |  |
| C=CC(Cl)CCl (stereo not given) | inactive |  |
| CCC(C)(C#N)N=NC(C)(C#N)CC (stereo not given) | inactive |  |
| [Cl][Sn]([c]1ccccc1)([c]1ccccc1)[c]1ccccc1 |  | 0.192 µM (active) |
| O=[N+]([O-])c1ccc(Nc2ccccc2)cc1 | inactive |  |
| Oc1cc(Cl)c(Cl)cc1Cl |  | 25.5 µM (active) |
| CCCCN(CCCC)C(=S)[S-].CCCCN(CCCC)C(=S)[S-].[Ni+2] | inactive |  |
| O=C(CCl)NCO | inactive |  |
| O=[N+]([O-])c1cccc2ccccc12 | inactive |  |
| OC(Cc1ccccc1Cl)(Cn1[nH]cnc1=S)C1(Cl)CC1 (stereo not given) |  | 27.8 µM (active) |
| Cc1ccc2nc3sc(=O)sc3nc2c1 |  | 6.96 µM (active) |
| Cc1cccc(OP(=O)(Oc2cccc(C)c2)Oc2cccc(C)c2)c1 | inactive |  |
| Cc1cc(Cl)ccc1OC(C)C(=O)O (stereo not given) | inactive |  |
| O=c1oc2ccccc2c(O)c1C(CC(O)c1ccc(-c2ccc(Br)cc2)cc1)c1ccccc1 (stereo not given) |  | 12.7 µM (active) |
| C#CCOC(=O)/C=C(C)/C=C/CC(C)CCCC(C)C (stereo not given) |  | 33.2 µM (active) |
